DT40 TDP1 no CPT: qHTS for Inhibitors of human tyrosyl-DNA phosphodiesterase 1 (TDP1): qHTS in cells in absence of CPT | Potency, µM (highest dose often 46.2 µM), most hits filed as inhibitors | 15% of 420,000 active | DT40 Tdp1-/- hTDP1 cells, no CPT, ATP luminescence, 48 h; also: nearly all actives have a fitted effect of over 55% in size
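Camptothecin absent (DMSO only). Human TDP1-complemented DT40 knockout cells, 400 cells/well, 37 °C for minimum 48 hr; ATP measured via CellTiter-Glo, 30 min dark incubation, luminescence.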
TDP1 cell CPT: DT40-hTDP1 cell growth loss with CPT; chicken DT40 Tdp1-/-;hTDP1 cells + 20 nM CPT, ATP luminescence, 48 h; Potency, µM (titrated, usually from 46.2 µM), actives largely listed as inhibitors; 12% of 420,000 active; AID 686979; also: nearly all actives have a fitted effect of over 55% in size
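Cell growth measured by CellTiter-Glo luminescence after a minimum 48 h, 37 C compound exposure with 20 nM CPT in Tdp1-knockout DT40 cells stably expressing hTDP1, seeded 400/well; qHTS titration format.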
ClpP mod: qHTS Assay for Activators of ClpP; purified B. subtilis ClpP, FRET peptide cleavage, 20 min; Potency, µM (top dose mostly 57.5 µM); 1.9% of 340,000 active; active = well fitted falling curve with a large enough effect; inconclusive = small, poorly fitted or top-dose-only effect; inactive = no such curve, though single readings can be large or run the other way; also: the source files actives as falling curves though it sought activators and does not explain the sign; nearly all actives have a fitted effect of over 65% in size
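Buffer: 100 mM Tris/HCl pH8, 100 mM KCl, 0.05% low protease BSA, 2.5% glycerol, 0.01% Tween-20. ClpP 10 microg/mL final; 20 min RT; delta FRET normalized to ADEP and DMSO controls.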
TDP1 block: blocks human tyrosyl-DNA phosphodiesterase 1. Q9NUW8. 0.28% of 350,000 active. Potency, µM (series often up to 130 µM), actives largely listed as inhibitors. recombinant TDP1, AlphaScreen DNA substrate cleavage; also: nearly all actives have a fitted effect of over 40% in size
Target sequence (Q9NUW8 whole entry, looked up): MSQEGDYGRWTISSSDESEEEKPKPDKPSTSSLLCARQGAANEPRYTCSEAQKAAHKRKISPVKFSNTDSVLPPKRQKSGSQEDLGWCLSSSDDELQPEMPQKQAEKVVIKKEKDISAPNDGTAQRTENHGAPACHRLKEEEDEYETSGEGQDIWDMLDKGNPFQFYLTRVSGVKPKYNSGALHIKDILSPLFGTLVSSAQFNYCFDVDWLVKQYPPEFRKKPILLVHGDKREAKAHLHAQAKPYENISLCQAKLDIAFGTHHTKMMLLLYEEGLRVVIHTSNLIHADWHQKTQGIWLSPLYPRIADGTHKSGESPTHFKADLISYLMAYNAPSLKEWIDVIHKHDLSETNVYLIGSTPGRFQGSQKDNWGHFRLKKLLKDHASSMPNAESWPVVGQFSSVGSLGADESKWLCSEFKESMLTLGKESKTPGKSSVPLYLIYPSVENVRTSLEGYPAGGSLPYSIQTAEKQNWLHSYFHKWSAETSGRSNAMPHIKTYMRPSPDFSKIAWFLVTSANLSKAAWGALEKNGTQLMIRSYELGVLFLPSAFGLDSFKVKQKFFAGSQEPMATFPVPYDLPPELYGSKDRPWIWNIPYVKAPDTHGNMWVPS
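Enzyme-compound mixtures sat 15 min at room temperature, followed by a 5 min reaction with 15 nM final substrate and 10 min with AlphaScreen beads. Recombinant human Tdp1 was used at 1 nM final.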
Of the large screens only hits and unclear results are named; the others gave an inactive call; ! = not confirmed by another sample. Sampled rows, rich in hits. Any-hit rate of the full collection: about 17%. Unless noted, calls follow the shape of the dose curve; as a rule, active = well fitted curve in the direction sought with a large enough effect; inconclusive = small, poorly fitted or top-dose-only effect, or another doubt; inactive = no such curve, though single readings can be large; an effect the other way counts as inactive or inconclusive.

COc1ccc(OC)c(C2=CC(=O)C[C@H](c3ccc(F)cc3)C2)c1	TDP1 cell CPT inconclusive (no result: TDP1 block)
CCCOc1ccccc1NC(=O)c1c(-c2ccccc2)noc1C	DT40 TDP1 no CPT 8.2µM, TDP1 cell CPT inconclusive
CCNC(=O)C(=O)c1c(-c2ccccc2)[nH]c2ccccc12	none (no result: ClpP mod)
O=C(NC1(C(F)(F)F)C(=O)Nc2c1c(=O)[nH]c(=O)n2-c1ccccc1)c1ccccc1 (centres undefined)	DT40 TDP1 no CPT inconclusive
CN(Cc1ccccc1)C(=O)COC(=O)c1cc([N+](=O)[O-])ccc1N1CCOCC1	DT40 TDP1 no CPT inconclusive (no result: TDP1 block)
c1ccc(-c2nc3ccccc3o2)nc1	ClpP mod 13µM
COc1cc(CC(=O)Nc2nc(C)cs2)cc(OC)c1OC	DT40 TDP1 no CPT 21µM, TDP1 cell CPT 12µM (no result: ClpP mod)
CCOC(=O)C1CCCN(C(=O)c2ccc3c(c2)sc2nc(-c4ccc(C)cc4C)cn23)C1 (centres undefined)	DT40 TDP1 no CPT 18µM, TDP1 cell CPT 16µM
CC(=O)c1cc(O)c2ccccc2c1O	DT40 TDP1 no CPT 4.61µM, TDP1 cell CPT 14.6µM
O=C(CCNC(=O)c1ccc(Cl)cc1)NCc1ccco1	none
Cc1ccccc1NC(=O)c1c(-c2ccccc2)noc1C	DT40 TDP1 no CPT 9.2µM, TDP1 cell CPT 12µM
CCOC(=O)C1=C(N)OC(CCl)=C(C#N)C1c1ccsc1 (centres undefined)	DT40 TDP1 no CPT 2.59µM, TDP1 cell CPT 2.06µM
C#C[C@]1(OC(C)=O)CC[C@H]2[C@@H]3CCC4=C[C@@H](OC(C)=O)CC[C@@H]4[C@H]3CC[C@@]21C	DT40 TDP1 no CPT 15µM!, TDP1 cell CPT inconclusive (no result: ClpP mod)
CN(C)CCCNc1nc2cc(-c3ccc4c(ccn4C)c3)sc2c(=O)n1C	DT40 TDP1 no CPT inconclusive, TDP1 cell CPT 20.6µM (no result: TDP1 block)
COCCCn1c(-c2ccco2)nc2ccccc2c1=O	none
CCOc1ccc(C(=O)COC(=O)c2c(-c3ccccc3)noc2C)cc1	DT40 TDP1 no CPT 21µM, TDP1 cell CPT inconclusive (no result: ClpP mod, TDP1 block)
Cc1cccc(NC(=O)C2CCCN(c3ncnc4c3nc3n4CCCCC3)C2)n1 (centres undefined)	DT40 TDP1 no CPT 7.3µM, TDP1 cell CPT 10µM (no result: TDP1 block)
COc1ccc(CCn2c(=S)[nH]c(=O)c3nccnc32)cc1OC	DT40 TDP1 no CPT 3.2µM, TDP1 cell CPT 6.3µM
Cn1c(=O)n(C)c2cc3[nH]cnc3cc21	none (no result: TDP1 block)
COc1ccc(C(=O)c2sc(Nc3ccccc3F)nc2N)cc1	DT40 TDP1 no CPT 11.6µM, TDP1 cell CPT inconclusive (no result: TDP1 block)
CCN1C(=O)[C@@H]2[C@@H](c3ccc(SC4CCCCC4)cc3)N3CCCC[C@@]3(C(=O)OC)[C@@H]2C1=O	DT40 TDP1 no CPT inconclusive, TDP1 cell CPT inconclusive
NC(=O)c1nsc(C(=O)N(CC(=O)NCc2ccccc2)c2ccc(F)cc2)c1N	none (no result: ClpP mod)
CCNC(=S)N/N=C/c1cccs1	DT40 TDP1 no CPT inconclusive, TDP1 cell CPT inconclusive
O=C(OCc1cn([C@@H]2C[C@H](c3ccc(Cl)cc3)N(C(=O)C3CCCCC3)C[C@H]2O)nn1)c1ccccc1	DT40 TDP1 no CPT inconclusive (no result: TDP1 block)
Cc1ccc2c(c1)COc1c3ccc(C(=O)N4CCCCC4)cc3nn1-2	DT40 TDP1 no CPT 26µM, TDP1 cell CPT 21µM
CC1CC(C)CN(CCOCCSc2ccccc2)C1 (centres undefined)	DT40 TDP1 no CPT 16µM, TDP1 cell CPT inconclusive
COc1ccc(Cl)c2c1[nH]c1nc(SCc3ccccn3)nnc12	DT40 TDP1 no CPT 25.9µM, TDP1 cell CPT inconclusive (no result: ClpP mod)
CCOC(=O)c1[nH]c(C)c(C(=O)N(C)Cc2ccccc2)c1C	DT40 TDP1 no CPT inconclusive, TDP1 cell CPT inconclusive
CCc1ccccc1NC(=O)CN1C(=O)COc2ccc(S(=O)(=O)Nc3ccccc3)cc21	DT40 TDP1 no CPT 26µM, TDP1 cell CPT 18µM
Cc1cc2oc(=O)cc(COC(=O)c3n[nH]c4ccccc34)c2cc1C	DT40 TDP1 no CPT inconclusive, TDP1 cell CPT inconclusive
COC(=O)C1=C(C(=O)OC)[C@@H]2N(C)c3ccc(OC)cc3[C@@]23C[C@@H](C(=O)OC)N(C(=O)c2ccc(Br)cc2)C3=N1	DT40 TDP1 no CPT 26µM, TDP1 cell CPT inconclusive
Cc1cccc(CNC(=O)Cc2ccc(NC(=O)N3CCCCc4ccccc43)cc2)c1	DT40 TDP1 no CPT 16µM, TDP1 cell CPT inconclusive
O=C(O)c1cccc(NC(=O)c2ccc3c(c2)C(=O)N(Cc2ccco2)C3=O)c1	TDP1 block 50µM (no result: ClpP mod)
CC(C)(C)C1CCc2c(sc3ncn(N)c(=N)c23)C1 (centres undefined)	DT40 TDP1 no CPT 6.5µM, TDP1 cell CPT 16µM
CC(C)Oc1cccc(C(=O)NC(=S)Nc2ccc(N3CCN(C)CC3)cc2)c1	DT40 TDP1 no CPT inconclusive, TDP1 cell CPT inconclusive
COc1cc2oc(=O)cc(CN(Cc3ccccc3)Cc3ccccc3)c2cc1Cl	none (no result: TDP1 block)
CCC(C)NC(=O)c1cc2c(=O)n(CC)c3ccccc3c2s1 (centres undefined)	DT40 TDP1 no CPT inconclusive, TDP1 cell CPT inconclusive (no result: TDP1 block)
OC[C@@H]1CN(Cc2ccco2)C[C@H](n2cnc3c(NCc4ccc(F)cc4)ncnc32)O1	none (no result: TDP1 block)
CC(C)(C)n1nnnc1C(c1cccs1)N(Cc1ccccc1)Cc1ccco1 (centres undefined)	DT40 TDP1 no CPT 16µM, TDP1 cell CPT inconclusive
CC1=CC2=NC(=O)/C(=C\c3cccn3CCOc3ccccc3C)C(=N)N2O1	DT40 TDP1 no CPT inconclusive, TDP1 cell CPT 20.6µM
CC(C)=CC(=O)Nc1nc2ccc([N+](=O)[O-])cc2s1	none (no result: ClpP mod)
Cc1cc(C)cc(OCC(=O)Nc2ccc(Cl)c(-c3nc4ncccc4o3)c2)c1	DT40 TDP1 no CPT inconclusive, TDP1 cell CPT 18µM
O=C1C(=C(I)I)c2ccccc2-c2ccccc21	DT40 TDP1 no CPT 4.6µM, TDP1 cell CPT 2.6µM (no result: TDP1 block)
Cn1c(-n2c(-c3ccco3)nc3ccccc3c2=O)nc2ccccc21	DT40 TDP1 no CPT 5.8µM, TDP1 cell CPT 3.7µM
COc1ccc(CCNC(=O)CCn2cccc2)cc1OC	none
CC1CC(C)CN(c2ncc3c(n2)CC(c2ccccc2Cl)CC3=O)C1 (centres undefined)	DT40 TDP1 no CPT 20.6µM, TDP1 cell CPT inconclusive
Cc1cc(NC(=O)COC(=O)c2n[nH]c3ccccc23)no1	ClpP mod 11µM
NS(=O)(=O)c1ccc(NC(=O)CN2CCCc3ccccc32)cc1	none (no result: ClpP mod, TDP1 block)
CCCCOc1ccc(C)cc1CN(CCO)CCO	none
Cc1ccc(-n2ncc(C(=O)N3CCN(Cc4ccccc4)CC3)c2C2CCN(C(=O)OC(C)(C)C)CC2)c(C)c1	DT40 TDP1 no CPT 13µM, TDP1 cell CPT 4.6µM
COc1ccc(C2c3c(n(C)c4ccccc34)C(=O)N2CC(=O)Nc2ccc(F)cc2)cc1 (centres undefined)	ClpP mod inconclusive
CC1(C)CC(C(CC(=O)N2CCCC2)Cc2ccccc2)CCO1 (centres undefined)	none
CSC1=C(C#N)C2(CCCC2)C(C#N)=C(N)N1	none (no result: DT40 TDP1 no CPT, TDP1 cell CPT, ClpP mod)
O=C(O)c1ccc(Cl)c(S(=O)(=O)NCc2cccnc2)c1	DT40 TDP1 no CPT inconclusive (no result: ClpP mod)
COc1ccc2oc(-c3cccc(NC(=O)c4ccc(C#N)cc4F)c3)nc2c1	none (no result: DT40 TDP1 no CPT, TDP1 cell CPT)

Screening results: PubChem BioAssay, National Center for Advancing Translational Sciences (NCATS)
